# Experimental data as given in PubChem BioAssay (NCI).
# Compounds without any hit were thinned out: in the full panel of roughly 79,000, 15% have a hit. Unmarked numbers belong to inactive results. Activity calls are given as the source filed them. Cut-off read from the data, not from the text of the source: active = growth inhibition above about 70%; inactive = the rest.
# Test: NCI Yeast Anticancer Drug Screen. Data for the rad52 strain (AID 147);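 note: 0% = growth of vehicle-treated control cultures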
# Conditions: S. cerevisiae rad52 mutant growth inhibition, active compounds read high
# Description: Growth inhibition of yeast strains with defined genetic alterations is measured as a screen for potential anti-cancer activity. Selected strains with alterations in DNA damage repair or cell cycle control were exposed to compounds and growth inhibition was measured relative to vehicle treated controls. The strain used in this assay is rad52
Compound,growth inhibition (at 1.2 µM) [%],growth inhibition (at 3.7 µM),growth inhibition (at 11.0 µM),growth inhibition (at 33.0 µM),growth inhibition (at 100.0 µM)
CCO/C=C1\SC(=S)N(c2ccc(OCC)cc2)C1=O,3,-1%,0%,25%,70% (active)
O=C(CCSC1=NCCCN1)c1ccc(F)cc1,-38,-55%,-53%,58%,99% (active)
CC1=CN2C(c3ccccc3)=NON(c3ccc(C)cn3)C2C=C1 (stereo not given),2,4%,-3%,1%,-7%
O=P(C(=S)Nc1c(Cl)cccc1Cl)(c1ccccc1)c1ccccc1,21,24%,22%,24%,97% (active)
Cc1cccc(/C=N/NC(=S)NC2CCCCC2)n1,-8,-9%,-8%,9%,6%
CC(=O)NC(c1nc2cc(C)c(C)cc2[nH]1)c1nc2cc(C)c(C)cc2[nH]1,0,-2%,5%,28%,62%
Nc1ccc(S(=O)(=O)Nc2nc3c(c(=O)[nH]2)CCCC3)cc1,14,18%,87% (active),99% (active),99% (active)
Cc1cccc2c1C1c3c(C)cccc3C(CC(=O)O)CC1CC2 (stereo not given),13,92% (active),97% (active),95% (active),88% (active)
